A selection: hits, their analogues and other compounds. The true share with any hit is near 12%.
G9a inh = G9a (human) methyltransferase inhibition | 8.8% of 350,000 active | G9a H3K9 monomethylation, AlphaScreen, 2 h | Q96KQ7 | AID 504332 | Potency, µM (top dose mostly 102 µM), for inactives: top-dose activity, negative = inhibition, hits mostly inhibitors; note: % is set by controls: 0 for no effect and ±100 for the full control effect; nearly all actives have a fitted effect of over 75% in size
Target sequence (Q96KQ7 913-1193 limits assumed): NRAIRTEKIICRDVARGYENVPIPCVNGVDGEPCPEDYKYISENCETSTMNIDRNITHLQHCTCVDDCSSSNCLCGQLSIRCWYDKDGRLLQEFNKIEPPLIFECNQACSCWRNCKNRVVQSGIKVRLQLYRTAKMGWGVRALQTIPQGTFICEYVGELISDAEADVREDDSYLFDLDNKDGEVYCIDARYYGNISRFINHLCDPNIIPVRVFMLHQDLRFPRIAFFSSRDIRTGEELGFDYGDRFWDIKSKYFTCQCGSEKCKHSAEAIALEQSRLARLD
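Chemiluminescent proximity detection of H3K9 monomethylation, read after 10 min bead incubation in the dark. Reaction: 20 nM G9a, 500 nM biotin-H3K9 peptide, 20 uM SAM cofactor, 2 h, room temperature, following 15 min enzyme-compound preincubation.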
Sfp PPTase inh = Sfp phosphopantetheinyl transferase inhibition; Q9F4F7; Biochemical Sfp PPTase activity, qHTS; Potency, µM, for the others: largest response in the series, negative = inhibition, actives largely listed as inhibitors; 3.5% of 310,000 active;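 note: the enzyme is Sfp with the accession as filed and its product quenches rhodamine fluorescence; 0% = enzyme reaction without inhibitor and -100% = no enzyme wells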
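Compounds were incubated with enzyme (final 15 nM) for 15 min at room temperature before substrate addition started the reaction. Fluorescence at 525 nm excitation, 598 nm emission was recorded immediately and after 30 minutes.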
BAZ2B block = inhibitors of human BAZ2B bromodomain | Q9UIF8 | AlphaScreen BAZ2B-H3K14Ac peptide displacement | Potency, µM (highest dose often 114 µM), without a hit: top-dose activity change, negative = inhibition, usual class: inhibitors | 4.4% of 360,000 active | AID 504333; note: % is set by controls: 0 for no effect and ±100 for the full control effect; nearly all actives have a fitted effect of over 60% in size
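Compounds, titrated to a top concentration of 110 uM, were incubated 30 min at room temperature with preformed BAZ2B/acetyl-K14 H3 peptide complex (50 nM each). Proximity signal was measured by AlphaScreen after 20 min with beads.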
HP1b chromo inh = inhibitors of HP1-beta chromodomain binding to methylated histone tails; AlphaScreen HP1-beta / biotin-H3K9me3 peptide binding; P83916; Potency, µM (series often up to 114 µM), without a hit: at the highest dose activity change, negative = inhibition, hits mostly inhibitors; 0.56% of 390,000 active; note: nearly all actives have a fitted effect of over 70% in size
Target sequence (P83916 whole entry, looked up): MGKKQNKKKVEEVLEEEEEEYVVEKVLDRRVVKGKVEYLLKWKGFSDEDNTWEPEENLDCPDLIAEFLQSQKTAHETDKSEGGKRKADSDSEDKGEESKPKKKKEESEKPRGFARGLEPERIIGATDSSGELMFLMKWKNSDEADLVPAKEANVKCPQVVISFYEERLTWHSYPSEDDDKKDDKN
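Compound inhibition of the preformed complex between 50 nM HP1-beta and 50 nM biotinylated H3K9me3 peptide was read by AlphaScreen. Buffer was PBS pH 7.4 with 0.01% Tween-20. Incubations ran 30 min at room temperature, with 10 ug/mL donor/acceptor beads.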
JMJD2A Tudor = blocks the human JMJD2A Tudor domain. O75164. AlphaScreen JMJD2A-Tudor / H3K4me3 peptide binding. AID 504339. Potency, µM (series often up to 114 µM), for the others: at the top dose activity change, negative = inhibition, hits mostly inhibitors. 4.4% of 390,000 active; note: % is set by controls: 0 for no effect and ±100 for the full control effect; nearly all actives have a fitted effect of over 50% in size
PLK1 PBD inh = PLK1 (human) polo-box domain binding inhibition. 2.8% of 360,000 active. Potency, µM, inactives show max response, negative = inhibition, usual class: inhibitors. Plk1 PBD binding of FITC phosphopeptide, fluorescence polarization; note: series mostly up to about 57 µM; % is set by controls: 0 for no effect and ±100 for the full control effect; nearly all actives have a fitted effect of over 65% in size
Numbers without * were called inactive; u = inconclusive; x = not tested or not shown; [ ] = remark or other dose. Calls come from the whole dose curve; as a rule, active = well fitted curve in the direction sought with a large enough effect; inconclusive = small, poorly fitted or top-dose-only effect, or another doubt; inactive = no such curve, though single readings can be large; an effect the other way counts as inactive or inconclusive. Potency is the fitted concentration of half-maximal effect.

SMILES	G9a inh	Sfp PPTase inh	BAZ2B block	HP1b chromo inh	JMJD2A Tudor	PLK1 PBD inh
O=C(CCCOc1ccc(Cl)cc1Cl)Nc1cccnc1	44.7µM*	23.5%	5.2%	25.9%	-16.4%	-4.1%
N#C/C(=C\c1cccnc1)C(=O)Nc1cccc(Cl)c1	-37.0%	-6.8%	-9.1%	24.1%	0.0%	-29.1%
Cc1nn(C)c2c1c(C(F)(F)F)cc(=O)n2CC(=O)N1CCCCC1	1.1%[59 µM]	x	-14.6%	8.5%	2.0%	x
C#CCOCCOCCOCCNc1nc(N2CCN(C(=O)C([C@@H](C)O)n3cc([C@@H](N)CCCCN)nn3)CC2)nc(N2CCN(C(=O)[C@H](CCCCN)n3cc([C@@H](N)CC(N)=O)nn3)CC2)n1 (stereo partly specified)	x	x	x	12.5%	79.4µM*	-7.2%
O=C(Nc1cccc(N2C(=O)C3CCCCC3C2=O)c1)c1ccccc1 (stereo unspecified)	11.0%	17.3%	-1.2%	38.1%	-5.7%	-4.9%
N#CCN1CCN(CC(=O)c2ccc(Br)cc2)CC1	12.6µM*	-0.1%	-4.3%	34.4%	-4.7%	-3.7%
O=C(c1ccc([N+](=O)[O-])cc1[N+](=O)[O-])n1cnc2ccccc21	u	79.4µM*	-4.1%	26.7%	-21.8%	-1.7%
O=C(O)c1ccc(-n2cccc2/C=C2/NC(=O)N(c3cccc(Cl)c3)C2=O)cc1	8.91µM*	u	15.8µM*	u	20µM*	26.7µM*
Cc1ccc(C)c(C(=O)CN2C(=O)NC3(CCCCCC3)C2=O)c1	-4.3%	x	8.0%	35.1%	0.7%	-5.6%
Cc1cccc(NC(=O)C(=O)C2C(=O)Nc3ccccc32)c1 (stereo unspecified)	44.7µM*	13.0%	-13.3%	29.4%	-35.5%	-1.1%
O=C(CN1C(=O)NC2(CCc3ccccc32)C1=O)NCCc1ccccc1 (stereo unspecified)	6.5%[2.33 µM]	x	-5.0%	24.9%	-26.7%	-2.6%
COc1ccc(C(=O)NNC(=O)c2ccc3ccccc3n2)cc1	18.5%[2.33 µM]	x	8.1%	24.3%	-6.4%	-6.5%
Cc1ccc(C(=O)N/C(=C\c2ccco2)C(=O)NCCc2c[nH]c3ccccc23)cc1	-47.2%[59 µM]	u	-32.7%	-14.8%	-30.4%	-8.8%
CC[C@@H]1C/C=C\Cc2ccccc2[C@@H](C(=O)C[C@@H](O)CC(C)=O)OC1=O	x	x	x	31.3%	-12.9%	-3.1%
CC(=O)Nc1ccc(S(=O)(=O)NCC(=O)OCC(=O)N2CCCCCC2)cc1	-1.3%[59 µM]	x	-5.1%	19.8%	-17.9%	-11.5%
CN1CCC(OC(=O)COc2ccc(Br)cc2)CC1	44.7µM*	0.5%	-10.0%	21.2%	-3.9%	-5.7%
CCOC(=O)C1=C(O)/C(=C\c2ccc(O)c(OCC)c2)N=C1C	u	-0.8%	-19.2%	1.0%	-6.7%	13.7%
Cc1ccc(N2C(=O)N(CC(=O)N3c4ccccc4CC3C)C(=O)C2C)cc1 (stereo unspecified)	44.7µM*	x	-4.6%	15.7%	-15.9%	-8.5%
O=C(NCCCn1ccnc1)C(=O)NCC1OCCN1S(=O)(=O)c1ccc(Cl)cc1 (stereo unspecified)	-13.8%	10.0%	12.6µM*	24.2%	79.4µM*	-6.3%
COc1ccc(C(=O)/C=C/c2ccccc2)c(O)c1	u	20µM*	44.7µM*	u	u	-21.9%
CCc1nc2c(OCc3ccccc3C(=O)OC)cccn2c1N(C)C(=O)CC(C)C	x	x	x	x	x	-9.5%
CC(CC(F)(F)F)N1CCC(n2nccc2NC(=O)CCCc2ccccc2)CC1 (stereo unspecified)	6.1%	15.3%	1.6%	24.4%	8.2%	-0.3%
CC(O)(c1ccc(Cl)cc1)c1ccc(Cl)cc1	x	2.8%	x	x	x	x
COc1ccc(C(=O)CSc2nc(C)cc(=O)[nH]2)cc1	25.1µM*	-1.2%	4.1%	24.2%	-1.3%	-17.5%
O=C1CSC(c2ccco2)N1 (stereo unspecified)	79.4µM*	-2.6%	0.8%	27.1%	-4.1%	-8.4%
SMILES	G9a inh	Sfp PPTase inh	BAZ2B block	HP1b chromo inh	JMJD2A Tudor	PLK1 PBD inh
Cc1ccc(C(=O)n2nnc3ccccc32)cc1[N+](=O)[O-]	u	-18.7%	2.8%	47.1%	-2.8%[57.1 µM]	u
COc1cccc(C2C(C(=O)c3cc4ccccc4o3)=C(O)C(=O)N2c2cc(C)on2)c1 (stereo unspecified)	44.7µM*	22.7%	-2.4%	1.8%[57 µM]	-24.0%	-8.3%
O=C(O)COc1ccccc1/C=C1\SC(=S)N(/N=C/c2ccccc2O)C1=O	10.7%[2.33 µM]	u	56.2µM*	-34.6%	u	21.2µM*
COc1ccccc1NCC(=O)N/N=C(\C)c1cccs1	39.2%[59 µM]	-5.4%	u	u	35.5µM*	23.8µM*
Cc1ccc(CN(C(=O)c2ccc(OCC(C)C)cc2)c2ccccn2)o1	-27.2%[59 µM]	x	7.7%	19.8%	-12.3%	x
NS(=O)(=O)c1ccc(CNC(=O)c2ccc(C(=O)c3ccccc3)cc2)cc1	x	x	x	21.2%	-17.2%	1.3%
COc1ccc(CNC(=O)C23CN(Cc4ccccc4)CC2C(c2ccc([N+](=O)[O-])cc2)=NO3)cc1 (stereo unspecified)	-23.3%[59 µM]	u	u	16.5%	-27.1%	-8.5%
CC(C)(C)OC(=O)N1CCC(c2c(C(=O)Nc3ccc4c(c3)OCCO4)cnn2-c2ccc(F)cc2)CC1	u	x	0.2%[57.1 µM]	20.1%	-34.3%	x
Cc1cccc(/C=N\NC(=O)c2csnn2)c1	8.8%[0.501 µM]	39.8µM*	u	11.2%	79.4µM*	-8.9%
O=C(O)c1ccc(N/N=C/C=C/c2ccc([N+](=O)[O-])o2)cc1	31.6µM*	u	39.8µM*	u	44.7µM*	-12.8%
NC(=O)NC(=O)CC1S/C(=N/N=C/c2ccccc2)NC1=O (stereo unspecified)	-26.4%	22.8%	-22.9%	37.5%	-8.9%	-10.9%
CCc1cc2c(cc3c(=O)n(CCCC(=O)NCc4cccc(Br)c4)ncn32)s1	-4.5%[59 µM]	x	-0.2%	23.9%	-20.0%	x
CC(C)NC(=O)c1onc(CSc2ccc(F)c(F)c2)c1C(=O)O	50.9%[0.501 µM]	79.4µM*	u	21.6%	79.4µM*	23.8µM*
CCCC(=O)Nc1sc(C(=O)OC)c(C)c1C(N)=O	11.2µM*	28.2µM*	-3.7%	-21.7%	-6.7%	21.2µM*
O=C1CCCCC1Sc1nnc(Cc2cccs2)n1CCc1ccccc1 (stereo unspecified)	-25.0%[59 µM]	-13.5%	-7.9%	-23.3%	79.4µM*	u
COc1ccc(/C(N)=N/OC(=O)c2ccco2)cc1	-1.9%	-0.1%	6.7%	50.6%	20.6%	-2.4%
CCOC(=O)N1CCN(S(=O)(=O)c2ccc(C(=O)Nc3nnc(C4CC4)o3)cc2)CC1	16.6%[59 µM]	16.1%	22.4µM*	51.0%	50.1µM*	-3.0%
COc1ccc(NC(=O)CN(C)C(=O)c2cccc(-n3cccc3)c2)cc1	44.7µM*	x	11.2µM*	25.1µM*	22.4µM*	u
Cc1ccc(/C(N)=N/OC(=O)CSc2ccccc2)cc1	264.4%	-17.5%	195.2%	58.3%	48.1%	-10.1%
Cc1cc(O)c2c(c1)C(=O)[C@@]13Oc4c5c(c(O)c6c(O)cc(C)cc46)C(=O)C[C@H](O)[C@H]5[C@@H]1[C@@H](O)CC(=O)C3=C2O	x	x	x	-19.5%	15.8µM*	3.36µM*

Source: PubChem
